# Reference: the supplement of paper PMC12282887
# ± gives the standard deviation of the averaged measurements.
# Test system: E. coli BW25113 marRABp lux reporter
# Assay: promoter activity interaction Z-score (Lux/OD deviation from empty-vector control); higher = stronger promoter induction by the compound
# Experimental: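 E. coli BW25113 (wild type or ΔmarA/ΔsoxS/Δrob) carrying pTU175 luxCDABE promoter reporters was grown in LB in 384-well plates at 37°C with each of 94 compounds at 4 two-fold concentrations, in biological duplicates. Luminescence and OD600 were read every 30 min for 12 h and integrated as AUC over 8 h (0-8 h WT, 1-9 h mutants). Lux AUC was divided by OD AUC; the interaction score is the residual of a Huber robust fit of each promoter against the empty-vector control, then Z-transformed per promoter.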
compound,measurement,setting,value
O=C(O)c1cn(C2CC2)c2cc(N3CCNCC3)c(F)cc2c1=O [Ciprofloxacin],promoter activity interaction Z-score,"0.0012 µg/ml, genetic background: wild type",-0.376 ± 0.019
same,promoter activity interaction Z-score,"0.0012 µg/ml, genetic background: ΔmarA",-0.0878 ± 0.24
same,promoter activity interaction Z-score,"0.0012 µg/ml, genetic background: Δrob",-0.0711 ± 0.075
same,promoter activity interaction Z-score,"0.0012 µg/ml, genetic background: ΔsoxS",0.251 ± 0.081
same,promoter activity interaction Z-score,"0.0025 µg/ml, genetic background: wild type",-0.228 ± 0.28
same,promoter activity interaction Z-score,"0.0025 µg/ml, genetic background: ΔmarA",-0.253 ± 0.031
same,promoter activity interaction Z-score,"0.0025 µg/ml, genetic background: Δrob",-0.0459 ± 0.41
same,promoter activity interaction Z-score,"0.0025 µg/ml, genetic background: ΔsoxS",0.188 ± 0.098
same,promoter activity interaction Z-score,"0.005 µg/ml, genetic background: wild type",-0.472 ± 0.005
same,promoter activity interaction Z-score,"0.005 µg/ml, genetic background: ΔmarA",-0.302 ± 0.12
same,promoter activity interaction Z-score,"0.005 µg/ml, genetic background: Δrob",-0.138 ± 0.072
same,promoter activity interaction Z-score,"0.005 µg/ml, genetic background: ΔsoxS",0.0987 ± 0.0052
same,promoter activity interaction Z-score,"0.0099 µg/ml, genetic background: wild type",2.5 ± 0.32
same,promoter activity interaction Z-score,"0.0099 µg/ml, genetic background: ΔsoxS",4.16
C[C@@H](O)[C@H]1C(=O)N2C(C(=O)O)=C(S[C@@H]3CN[C@H](C(=O)N(C)C)C3)[C@H](C)[C@H]12 [Meropenem],promoter activity interaction Z-score,"0.011 µg/ml, genetic background: wild type",-0.451 ± 0.26
same,promoter activity interaction Z-score,"0.011 µg/ml, genetic background: ΔmarA",-0.532 ± 0.041
same,promoter activity interaction Z-score,"0.011 µg/ml, genetic background: Δrob",-0.399 ± 0.031
same,promoter activity interaction Z-score,"0.011 µg/ml, genetic background: ΔsoxS",-0.178 ± 0.1
same,promoter activity interaction Z-score,"0.022 µg/ml, genetic background: wild type",-0.13 ± 0.065
same,promoter activity interaction Z-score,"0.022 µg/ml, genetic background: ΔmarA",-0.4 ± 0.097
same,promoter activity interaction Z-score,"0.022 µg/ml, genetic background: Δrob",-0.114 ± 0.41
same,promoter activity interaction Z-score,"0.022 µg/ml, genetic background: ΔsoxS",0.18 ± 0.22
same,promoter activity interaction Z-score,"0.044 µg/ml, genetic background: wild type",0.785
same,promoter activity interaction Z-score,"0.044 µg/ml, genetic background: ΔmarA",-0.754
same,promoter activity interaction Z-score,"0.044 µg/ml, genetic background: Δrob",1
same,promoter activity interaction Z-score,"0.044 µg/ml, genetic background: ΔsoxS",-0.0187
CN(C)C(=N)NC(=N)N [Metformin],promoter activity interaction Z-score,"20.7 µg/ml, genetic background: wild type",-0.244 ± 0.08
same,promoter activity interaction Z-score,"20.7 µg/ml, genetic background: ΔmarA",0.0455 ± 0.11
same,promoter activity interaction Z-score,"20.7 µg/ml, genetic background: Δrob",-0.139 ± 0.14
same,promoter activity interaction Z-score,"20.7 µg/ml, genetic background: ΔsoxS",-0.145 ± 0.0015
same,promoter activity interaction Z-score,"41.4 µg/ml, genetic background: wild type",-0.1 ± 0.072
same,promoter activity interaction Z-score,"41.4 µg/ml, genetic background: ΔmarA",-0.132 ± 0.1
same,promoter activity interaction Z-score,"41.4 µg/ml, genetic background: Δrob",-0.0299 ± 0.073
same,promoter activity interaction Z-score,"41.4 µg/ml, genetic background: ΔsoxS",-0.0239 ± 0.17
same,promoter activity interaction Z-score,"82.8 µg/ml, genetic background: wild type",-0.104 ± 0.063
same,promoter activity interaction Z-score,"82.8 µg/ml, genetic background: ΔmarA",-0.195 ± 0.23
same,promoter activity interaction Z-score,"82.8 µg/ml, genetic background: Δrob",-0.113 ± 0.043
same,promoter activity interaction Z-score,"82.8 µg/ml, genetic background: ΔsoxS",-0.0656 ± 0.052
same,promoter activity interaction Z-score,"165.6 µg/ml, genetic background: wild type",-0.551 ± 0.065
same,promoter activity interaction Z-score,"165.6 µg/ml, genetic background: ΔmarA",-0.242 ± 0.025
same,promoter activity interaction Z-score,"165.6 µg/ml, genetic background: Δrob",-0.0241 ± 0.2
same,promoter activity interaction Z-score,"165.6 µg/ml, genetic background: ΔsoxS",0.145 ± 0.22
